INS-1E GSIS act: GLuc luminescence reporter in INS-1E cells, primary screen for activators of glucose-dependent secretion of insulin; INS-1E GLuc reporter insulin secretion, 2-3 h; activation, % at 16.6 µM; 370,000 tested, 0.61% active;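 active means lowest replicate activation of at least 40%, so every replicate reaches that level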
miR-122 sensor: miR-122 Renilla sensor signal increase in Huh7, primary screen, miR-122 inhibitor project, cell-based, single point, plate reader. Huh7 miR-122 Renilla luciferase sensor, 48 h; neutral wells = 0, positive control = 100. activation (reporter increase), % at 12.5 µM. 340,000 tested, 0.3% active;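 active means mean replicate activation score at least 90 and every replicate individually at or above 90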;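 further: higher luciferase means less miR-122 activity so hits act as miR-122 inhibitors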
Wnt act: Wnt/beta-catenin pathway activators, primary screen, cell-based, plate reader, single point. Wnt/beta-catenin reporter cell assay, activator. activation, % at 9.35 µM. 300,000 tested, 1.2% active; in the data active means activation above about 30%, passing the limit was not always enough
NSD2 inh: NSD2 histone methyltransferase inhibitors, primary screen, biochemical, AlphaScreen, single concentration, set 2 | Histone-lysine N-methyltransferase NSD2 (Homo sapiens), O96028 | NSD2 peptide methylation, 120 min | inhibition, % at 12.5 µM | 310,000 tested, 0.54% active
Target sequence (O96028 whole entry, looked up): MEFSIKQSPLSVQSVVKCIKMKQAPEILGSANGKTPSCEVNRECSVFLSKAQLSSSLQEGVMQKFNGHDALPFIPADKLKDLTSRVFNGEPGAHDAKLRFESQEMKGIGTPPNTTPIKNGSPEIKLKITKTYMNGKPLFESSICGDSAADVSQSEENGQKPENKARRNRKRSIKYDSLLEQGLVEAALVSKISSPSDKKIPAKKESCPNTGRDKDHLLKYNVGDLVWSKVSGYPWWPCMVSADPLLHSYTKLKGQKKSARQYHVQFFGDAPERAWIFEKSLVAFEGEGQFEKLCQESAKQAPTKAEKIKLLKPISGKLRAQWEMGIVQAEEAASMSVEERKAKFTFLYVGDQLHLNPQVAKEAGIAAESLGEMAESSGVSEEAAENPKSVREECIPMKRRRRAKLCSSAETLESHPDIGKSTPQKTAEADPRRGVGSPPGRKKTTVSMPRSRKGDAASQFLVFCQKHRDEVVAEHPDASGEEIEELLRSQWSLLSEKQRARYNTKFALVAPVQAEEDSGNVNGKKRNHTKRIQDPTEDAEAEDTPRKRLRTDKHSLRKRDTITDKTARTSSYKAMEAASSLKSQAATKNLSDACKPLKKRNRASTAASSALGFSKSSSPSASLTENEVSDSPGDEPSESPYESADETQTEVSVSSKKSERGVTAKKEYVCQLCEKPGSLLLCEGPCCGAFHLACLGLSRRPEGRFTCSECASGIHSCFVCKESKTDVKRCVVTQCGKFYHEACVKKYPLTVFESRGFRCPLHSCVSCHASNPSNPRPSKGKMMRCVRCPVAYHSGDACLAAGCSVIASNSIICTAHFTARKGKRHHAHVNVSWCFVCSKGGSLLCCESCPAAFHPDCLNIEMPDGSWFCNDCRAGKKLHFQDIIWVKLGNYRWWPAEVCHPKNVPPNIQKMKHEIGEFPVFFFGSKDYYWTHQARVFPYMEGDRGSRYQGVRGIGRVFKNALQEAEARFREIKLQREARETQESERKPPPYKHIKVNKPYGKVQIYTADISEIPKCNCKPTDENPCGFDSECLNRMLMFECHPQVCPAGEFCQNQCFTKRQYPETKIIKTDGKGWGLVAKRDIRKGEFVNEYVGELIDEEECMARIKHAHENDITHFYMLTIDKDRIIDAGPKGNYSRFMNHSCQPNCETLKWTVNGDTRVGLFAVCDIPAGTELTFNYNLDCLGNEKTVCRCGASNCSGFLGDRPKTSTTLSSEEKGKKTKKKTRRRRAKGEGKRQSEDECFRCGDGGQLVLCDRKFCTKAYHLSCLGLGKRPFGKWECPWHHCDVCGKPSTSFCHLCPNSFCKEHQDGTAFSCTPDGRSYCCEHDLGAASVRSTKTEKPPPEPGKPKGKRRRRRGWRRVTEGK
MITF TRPM1 HTS: activators of MITF-driven TRPM1 promoter reporter, primary screen, cell-based, SK-MEL-5, luciferase, single point; SK-MEL-5 TRPM1-promoter luciferase, 24 h; % of positive control, neutral wells = 0; activation, % at 12.5 µM; 300,000 tested, 0.75% active;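 active means mean activation of at least 80% with every replicate also reaching 80%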
Dyrk1A ADPGlo: rat Dyrk1A kinase inhibitors, primary screen, biochemical, single point, plate reader. Dual specificity tyrosine-phosphorylation-regulated kinase 1A (Rattus norvegicus), Q63470. ADP-Glo luminescence, NFATc1 peptide. inhibition, % at 12.5 µM. 310,000 tested, 0.43% active
A number is an active result; 0 = inactive; ? = inconclusive; - = no result given. In the library only some 2.4% were active in any assay of this set; here they are far more common. Unless noted, no stated cut-off is given here; in the data, active means inhibition above about 50%; inactive means the rest.

SMILES | INS-1E GSIS act | miR-122 sensor | Wnt act | NSD2 inh | MITF TRPM1 HTS | Dyrk1A ADPGlo
CN1C(=O)c2cc(NC(=O)c3ccc(F)c(F)c3)ccc2OC[C@H]2O[C@H](CC(=O)O)CC[C@H]21 | 0 | 0 | - | - | - | -
CC(=O)Nc1cccc(-c2nc3ccc(NC(C)=O)cc3s2)c1 | 0 | 0 | ? | 0 | 90 | 0
Oc1c(Cl)cc(Cl)cc1/C=C/c1ccc2cccc(O)c2n1 | 0 | - | 0 | 0 | 0 | 0
Cn1nnnc1Sc1ncnc2scc(-c3ccc([N+](=O)[O-])cc3)c12 | 0 | 0 | 0 | - | 0 | 0
C[C@H](CO)N1C[C@H](C)[C@@H](CN(C)Cc2ccc(C(=O)O)cc2)Oc2ccc(NS(=O)(=O)c3ccccc3)cc2CC1=O | 0 | 0 | - | - | - | -
CCNc1nc(SCC(N)=O)nc2sc3c(c12)CCN(C)C3 | 0 | 0 | 0 | 0 | 0 | 0
Cn1cc(/C=N/NC(=O)c2cc3cc(Br)ccc3o2)c2ccccc21 | 0 | 0 | 0 | 0 | - | -
CCCN1[C@@H]2Cn3c(cccc3=O)[C@H]1[C@@H](C(=O)N[C@H](C)c1ccccc1)[C@@H]2CO | 0 | - | - | - | - | -
Nc1c(/C=C2/C=CC(=O)C(O)=C2)c(=O)nc2sc(CC(=O)N3CCCC3)nn12 | 0 | 0 | 0 | 118.5 | 0 | 0
CO[C@@H]1CN(C)C(=O)c2cc(NS(C)(=O)=O)ccc2OC[C@H](C)N(C(=O)c2ccc3c(c2)OCO3)C[C@@H]1C | 0 | - | - | - | - | -
COc1cccc(NC(=O)N[C@@H]2CC[C@@H](CC(=O)NCc3ccncn3)O[C@H]2CO)c1 | 0 | 0 | - | - | - | -
COc1ccccc1C1=NOC(CN2C(=O)c3ccccc3S2(=O)=O)C1 (stereo not drawn) | 0 | - | 36.9 | - | 103.6 | 0
COc1ccc2oc(=Nc3ccccc3)c(-c3nc4ccccc4[nH]3)cc2c1 | 0 | 0 | 43.9 | 0 | 0 | 0
C[C@@H]1CN([C@H](C)CO)C(=O)c2cc(NC(=O)Nc3cccc4ccccc34)ccc2O[C@H]1CN(C)Cc1ccc(C(=O)O)cc1 | 0 | 0 | - | - | - | -
Cc1nn(-c2ccc(N3CCCCC3)nn2)c(C)c1CCC(=O)Nc1cccc(F)c1 | 0 | 0 | 0 | 0 | 97 | 0
Nc1ccc(-c2nnc(-c3ccc(N)cc3)o2)cc1 | 0 | 0 | 35.2 | 0 | 99.4 | 0
Cc1cc2ccccn2c1C(=O)c1cccc([N+](=O)[O-])c1 | 0 | 0 | 0 | 0 | 0 | 0
CCCNC(=O)N1CCC2(CC1)CN(C(C)=O)[C@H](CO)c1[nH]c3cc(OC)ccc3c12 | 0 | - | - | - | - | -
O=C(NCc1ccco1)c1ccc(C(=O)NCc2ccco2)cc1 | 0 | - | 0 | 0 | 0 | 0
Cc1cc(C)n2nc(-c3ccc(Cl)cc3)cc2n1 | 0 | - | 34 | 0 | 0 | 0
Cc1cc(C)n(/C(=C/N(C)C)C(=O)c2ccccc2)n1 | 0 | 0 | 0 | 0 | 0 | 0
O=C(Nc1csc([N+](=O)[O-])c1)Nc1ccccc1Cl | 0 | - | 0 | 0 | - | 0
COCCCNC(=O)C1CCN(C(=O)c2oc3cc4sc(N(C)C)nc4cc3c2C)CC1 | 0 | 0 | 0 | 0 | ? | 0
Cc1cc(/C=C2/NC(=O)N(c3ccccc3)C2=O)c(C)n1-c1cccnc1 | 0 | 0 | 37 | 0 | 0 | 0
O=C(NN/C(=N/S(=O)(=O)c1ccc(Cl)cc1)c1ccccc1)c1cccc(Cl)c1 | 0 | 0 | 33.0 | 0 | 0 | 0
SMILES | INS-1E GSIS act | miR-122 sensor | Wnt act | NSD2 inh | MITF TRPM1 HTS | Dyrk1A ADPGlo
CCOC(=O)c1c(-c2ccc(Br)cc2)csc1/N=C/C1C(=O)CC(C)(C)CC1=O | - | - | - | 0 | - | -
COc1cc2c(cc1OC)C(Cc1ccc(O)cc1)N(C)CC2 (stereo not drawn) | 40 | - | 0 | 0 | 0 | 0
O=C(CNc1ccccc1OC(F)F)N1CCc2ccccc21 | 0 | - | - | - | 108 | 0
C[C@@H]1CCCCO[C@@H](CN(C)C)[C@H](C)CN([C@H](C)CO)C(=O)c2cc(NS(=O)(=O)c3ccc(Cl)cc3)ccc2O1 | 0 | 0 | - | - | - | -
COc1ccc(Cn2c(=O)c3[nH]cnc3n(-c3ccccc3C)c2=O)cc1 | 63.5 | - | 0 | 0 | 0 | 0
O=C(COc1ccc(F)cc1Br)N1CCc2ccccc21 | - | 0 | 72 | 0 | 0 | 0
